Measurements published in PubChem BioAssay AID624125 (The Scripps Research Institute Molecular Screening Center, 2012).
The campaign covered roughly 360,000 compounds. About 2,600 (0.72%) were called active. The full list was thinned out, with actives kept by preference. Unmarked numbers belong to inactive results.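 Rule for the calls: active = inhibition above its plate's cutoff, the mean inhibition of sample wells plus 3 SD (cut at about 27% in these data); inactive = the rest.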

Biological target: Muscarinic acetylcholine receptor M4 (Homo sapiens) (UniProt P08173)
Sequence (P08173 whole entry, looked up): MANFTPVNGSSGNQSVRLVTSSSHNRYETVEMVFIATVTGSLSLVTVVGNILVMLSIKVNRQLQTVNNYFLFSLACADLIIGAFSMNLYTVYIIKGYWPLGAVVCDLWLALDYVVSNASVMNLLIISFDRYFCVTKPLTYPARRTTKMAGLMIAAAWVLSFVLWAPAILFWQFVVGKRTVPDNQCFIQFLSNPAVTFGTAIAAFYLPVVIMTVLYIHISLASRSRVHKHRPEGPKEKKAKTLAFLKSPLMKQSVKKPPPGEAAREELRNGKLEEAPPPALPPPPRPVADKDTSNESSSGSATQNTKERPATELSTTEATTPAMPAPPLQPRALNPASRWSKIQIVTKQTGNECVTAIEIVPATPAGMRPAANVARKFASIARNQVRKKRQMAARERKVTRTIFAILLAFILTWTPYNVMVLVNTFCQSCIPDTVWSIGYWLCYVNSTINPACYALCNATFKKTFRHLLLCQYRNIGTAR
Test: CHRM4 blockers of acetylcholine calcium response – CHO cells, Fluo-8 calcium fluorescence, primary screen (AID 624125);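 note: 0% = acetylcholine EC80 with DMSO and 100% = DMSO without agonist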
Settings: CHO-hM4 cells, ACh EC80, Fluo-8 calcium fluorescence; at 3 µM; stronger effect = higher value

Row | Compound | inhibition
1 | CCOc1cc(-c2noc(CCCC(=O)NC3CCCCC3)n2)ccc1OC | -15.3%
2 | CC(C)c1cc(C(=O)N(C)C2CCCN(Cc3ccccc3F)C2)n(C)n1 (stereo not given) | -12.6%
3 | CN(C)CCOC1c2ccccc2-c2ccccc21 | 3.09%
4 | CC(C)Cc1cc(C(=O)NCCc2ccccc2)no1 | 101% (active)
5 | CCOC(=O)c1nnn(-c2nonc2-n2cccc2)c1CN1CCC(C(=O)OCC)CC1 | 0.5%
6 | O=C(NCC(c1cccs1)N1CCOCC1)c1cc(Cl)ccc1[N+](=O)[O-] (stereo not given) | -29.6%
7 | C=CCC(NC(=O)Cc1ccccc1)C(=O)NCCC (stereo not given) | 0.03%
8 | CCOC(=O)[C@H]1[C@H]2COc3cc(OC)ccc3[C@@H]2N2C(=O)CN(Cc3ccc(Cl)cc3)C(=O)[C@@]12C | 2.23%
9 | CCc1nc2c(OCc3ccc(Cl)cc3Cl)cccn2c1N(C)C(=O)C(C)C | -17.6%
10 | CC(C)CNC(=S)NC(=O)c1ccc(Cl)cc1 | -0.83%
11 | COc1ccc(NS(=O)(=O)c2ccc(N3CCOCC3)c(NC(=O)c3ccccc3Br)c2)cc1 | -9.67%
12 | COc1ccc(CN2CCCC(C(=O)c3ccc(Cl)cc3)C2)cc1Cn1cncn1 (stereo not given) | 38.6% (active)
13 | CC1CCN(C(=O)c2ccc(S(=O)(=O)Cc3cc(F)ccc3F)c([N+](=O)[O-])c2)CC1 | -7.53%
14 | c1ccc(C(=NNc2nc3ccccc3s2)c2ccccn2)cc1 | 56.1% (active)
15 | Cc1ccc(S(=O)(=O)N2CCC(C(=O)N[C@@H](C)C(=O)NCc3ccccc3)CC2)cc1 | -7.25%
16 | O=C(Cc1ccc(-n2c(=O)[nH]c3ccccc3c2=O)cc1)N1CCN(c2cccc(Cl)c2)CC1 | -5%
17 | CCS(=O)(=O)c1ccc2c(c1)N(S(=O)(=O)c1ccccc1)CC(C(=O)O)O2 (stereo not given) | 0.74%
18 | CCOC(=O)C1Nc2ccc(C(F)(F)F)cc2C2C=CCC12 (stereo not given) | -1.13%
19 | CC(O)C(NS(=O)(=O)c1ccc(Cl)cc1)C(=O)OCc1cc([N+](=O)[O-])cc2c1OCOC2 (stereo not given) | 5.24%
20 | CC(CN1CCCCC1)c1ccccc1 (stereo not given) | 5.04%
21 | COC(=O)c1ccc(CNC(=O)c2ccc(S(=O)(=O)N3CCCCCC3)cc2)cc1 | 5.81%
22 | COc1cc(NC(=O)COC(=O)CSc2ccc3ccccc3c2)c(C)cc1[N+](=O)[O-] | -8.64%
23 | O=C(COc1ccc(S(=O)(=O)NCc2ccccc2)cc1)N1CCOCC1 | 4.93%

Row | Compound | inhibition
24 | COc1ccc2[nH]c3c(C)c4cc[n+](C)cc4c(C)c3c2c1 | 1.89%
25 | Clc1ccc(C=NC23CN4CN(CN(C4)C2)C3)cc1 | -1.64%
26 | Cc1cccc(C)c1NC(=O)C(c1cccc2ccccc12)n1c(=O)c(-c2ccco2)nc2ccccc21 (stereo not given) | -2.98%
27 | Cc1nc2sc(C(=O)c3ccccc3)c(N)c2c2c1CCCC2 | 29.8% (active)
28 | CCc1cc(C(=O)OC)c(NC(=O)CC2Sc3ccc(C(F)(F)F)cc3NC2=O)s1 (stereo not given) | 0.19%
29 | CN(C(=O)CN(CCO)CC(=O)N(C)C(C)(C)Cc1ccccc1)C(C)(C)Cc1ccccc1 | 28.1% (active)
30 | COc1ccc(C(=O)NC2CC(C)(C)Cc3c2cnn3-c2ccccc2)c(OC)c1 (stereo not given) | -2.19%
31 | O=C1CCCC(O)=C1N=Nc1ccc2ncsc2c1 | 9.09%
32 | CN(C)c1ccc(N/C=C/C(=O)C(F)(F)F)cc1 | -4.11%
33 | O=C(CSc1ccc([N+](=O)[O-])cn1)Nc1ccc(N2CCOCC2)cc1 | -3.21%
34 | COc1ccc(C(=O)NC2CCCc3c2cnn3-c2cccc(C)c2C)c(OC)n1 (stereo not given) | 30.6% (active)
35 | CC12CCCCC1=CC(=O)CC2 (stereo not given) | 2.52%
36 | O=C(CSc1nc2ccccc2o1)N1c2ccccc2Sc2ccc(Cl)cc21 | -3.42%
37 | C[N+]1(CC(O)COc2ccccc2)CCN(C(=O)c2ccc([N+](=O)[O-])cc2)CC1 (stereo not given) | -5.14%
38 | CCCCCCn1c(=O)n2n(c1=O)C[C@]1(OC(=O)NCc3ccc(OC)c(OC)c3)CN(S(=O)(=O)c3ccc(C)cc3)C[C@]1(O)C2 | -8.79%
39 | O=C(CS(=O)(=O)Cc1ccccc1)Nc1cccnc1 | -2.16%
40 | CC(C)(C)Nc1c(-c2cccs2)nc2ccccn12 | 6.54%
41 | CCCS(=O)(=O)Nc1ccc(-c2cn3c(n2)SCC3)cc1 | 4.45%
42 | Cc1cc(OCCN2CCCC2)ccc1C(C)C | -0.72%
43 | CCOC(=O)N1CCN(C(=O)c2ccc3c(c2)N(Cc2ccc(C)cc2)CCS3)CC1 | -7.97%
44 | COc1cc(SC#N)ccc1N=Cc1c(C)[nH]n(-c2ccc(C)cc2)c1=O | 39.7% (active)
45 | CCCCN(CC(=O)Nc1cccc(S(=O)(=O)N2CCCC2)c1)Cc1nc2ccccc2c(=O)[nH]1 | 15.9%
46 | CCS(=O)(=O)N1CCCC(C(=O)NCCCN(C)Cc2ccccc2)C1 (stereo not given) | 6.16%

Row | Compound | inhibition
47 | COc1ccc(CCN2C(=O)N(c3ccc(OC)cc3)C(=O)C2CC(=O)Nc2ccc(OC)cc2)cc1 (stereo not given) | -16.8%
48 | CCOc1ccc(S(=O)(=O)Nc2ccc(C(=O)NCCCN3CCCC3=O)cc2)cc1 | -0.83%
49 | CC(C)[C@@H]1COC(c2cccc(C3=N[C@H](C(C)C)CO3)c2)=N1 | 7.38%
50 | CCOC(=O)C1C(C)C(C(C)(C)C)N(S(=O)(=O)c2ccc(C)cc2)C1c1ccccc1 (stereo not given) | 37.7% (active)
51 | c1ccc2c(c1)CSc1sccc1C2=C1CCNCC1 | 97.6% (active)
52 | Cc1ccc(S(=O)(=O)/N=C2\C=C(NS(=O)(=O)c3ccc(C)cc3)C(=O)c3ccccc32)cc1 | 4.16%
53 | Cc1cc(S(=O)(=O)N2CCOCC2)ccc1OCC(=O)Nc1cccc(C(F)(F)F)c1 | 14.2%
54 | O=C(/C=C/[C@H]1O[C@@H](n2ccc(=O)[nH]c2=O)[C@H](O)[C@@H]1O)NCc1ccccn1 | -0.74%
55 | CCn1ccnc1CN(C)Cc1nc(-c2ccc3c(c2)OCO3)no1 | 1.6%
56 | O=C(/C=C(O)/C=C/c1ccc(O)cc1)/C=C/c1ccc(O)cc1 | 41.4% (active)
57 | NS(=O)(=O)c1ccc(NC(=O)COC(=O)C2(c3ccc(F)cc3)CCCC2)cc1 | 1.71%
58 | CCc1cccc(NC(=O)COC(=O)c2cc(=O)c3ccccc3o2)c1 | -0.31%
59 | CCNC(=O)C1(C)CCN(Cc2ccc(C(=O)OCC)o2)C1 (stereo not given) | 3.23%
60 | COc1ccc(CC2(CO)CCN(Cc3cnn(C)c3)CC2)cc1 | -5.66%
61 | CN1/C(=C\C=C2\N=C(c3ccc(F)cc3)OC2=O)C(C)(C)c2ccccc21 | 50.7% (active)
62 | OCCC1CN(Cc2ccc3nsnc3c2)CCN1C1CCCC1 (stereo not given) | 47.5% (active)
63 | Cc1ccc(OC(=O)c2c(C)nn(-c3ccccc3)c2C)cc1 | -5.29%
64 | COc1ccc(C(=O)OCC(=O)NCCCc2ccccc2)cc1OC | 2.28%
65 | CC1(C(=O)NS(=O)(=O)c2ccccc2Cl)CCN1C(=O)c1cccc(F)c1 (stereo not given) | 3.33%
66 | COc1nnc(-c2ccc(C)c(S(=O)(=O)N(C)C)c2)c2ccccc12 | 2.31%
67 | Cc1ccc(OCCCC(=O)N2CCOCC2)c(C)c1 | -1.8%
68 | Cc1ccc(CN2CCN(Cc3ccc4ncccc4c3)CC2CCO)cc1 (stereo not given) | -9.31%
69 | Cc1ccc(S(=O)(=O)N(Cc2ccc(Cl)cc2)c2ccccc2C(=O)NCc2cccnc2)cc1 | 2.37%

Row | Compound | inhibition
70 | Cn1c(CC(=O)Nc2ccc(F)cc2)nnc1SCC(=O)NC1CCCCC1 | -3.82%
71 | CN1CCC[C@@H]1CCO[C@](C)(c1ccccc1)c1ccc(Cl)cc1 | 97.7% (active)
72 | CC[C@@H]1Cc2cc(O)ccc2C2=C1c1ccc(O)cc1C[C@H]2CC | 72.5% (active)
73 | CC1CCCCC1NC(=O)CN1CCC(O)(c2ccc3c(c2)OCO3)CC1 (stereo not given) | -5.57%
74 | CCCN(CCc1ccccc1)C1CCc2c(O)cccc2C1 (stereo not given) | 50.8% (active)
75 | CCOC(=O)[C@H]1[C@H]2COc3ccc(C)cc3[C@@H]2N2C(=O)CN(Cc3ccc(F)cc3)C(=O)[C@@]12C | 56.2% (active)
76 | CCc1ccccc1NC(=O)CN(C)C(=O)COc1ccc(C)nc1[N+](=O)[O-] | -2.74%
77 | CCCCCC(O)(CCN1CCCCC1)c1ccccc1 (stereo not given) | 98.9% (active)
78 | CCCCN(CCCC)CCC(O)c1cc2c(Cl)cc(Cl)cc2c2cc(C(F)(F)F)ccc12 (stereo not given) | -6.99%
79 | Cc1cccc(-n2c(O)c(C=Nc3ccccc3N)c(=O)[nH]c2=O)c1 | 4.12%
80 | CCc1ccc(/C=N/NC(=O)c2nnn(-c3nonc3N)c2CN2CCc3ccccc32)cc1 | 6.06%
81 | Cc1cc2c(cc1C)N(Cc1ccccc1)C1=NCCCN12 | 10.6%
82 | O=C(COC(=O)c1ccc(S(=O)(=O)Nc2ccccc2)cc1)NCC1CCCO1 (stereo not given) | 0.71%
83 | Cc1ccc(NC(=O)C(C)OC(=O)C2CC3CCCC(C2)C3=O)cc1S(=O)(=O)N1CCOCC1 (stereo not given) | -3.85%
84 | Cn1nccc1C(=O)NC1CCCc2c1cnn2-c1ccc(F)cc1F (stereo not given) | 4.7%
85 | Cc1cc(=O)[nH]c(N/N=C/c2ccc3c(c2)OCCO3)n1 | 29.5% (active)
86 | CCN(CC(=O)NCc1cccs1)S(=O)(=O)c1ccc(NC(C)=O)cc1 | 16.2%
87 | COc1ccc(N2CCN(C(=O)c3cn(C)c4ccc(S(=O)(=O)N5CCOCC5)cc4c3=O)CC2)cc1 | -12.4%
88 | CC(=O)OC(COc1ccc(F)cc1)Cn1cnc2ccccc21 (stereo not given) | 11.2%
89 | Cc1nc(N)c(Br)c(C)c1Br | -2.18%
90 | CC(C)NC(=O)C1(C)CCCCN1Cc1cccc(C(F)(F)F)c1 (stereo not given) | -7.19%
